Screen size: about 5,500 compounds; about 2,000 (36%) were called active. Not shown: some 18% with an inconclusive outcome. No stated cut-off is given here; in the data, active means normalized growth mostly below about 0.91 (no sharp cut-off); inconclusive means no clear call, values can overlap the other calls; inactive means mostly above about 0.92. Some of the results follow.
Test: chemical genetic growth profiling, strain panel (AID 1159580);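 further: tested at 20 µM; growth read once vehicle control cultures reached saturation at 30 °C; 1 = growth at the plate median or of vehicle wells; lower values mean less growth of the strain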
Details: S. cerevisiae deletion strains, growth OD

Measured: normalized growth

O=S(=O)(NCC1CC1)c1ccc(F)c(Cl)c1
inactive: locus YAL013W, strain DEP1, hits give low values 1 | locus YBR229C, strain ROT2, hits give low values 1 | locus YCL061C, strain MRC1, hits give low values 0.999 | locus YDL101C, strain DUN1, hits give low values 0.994 | locus YDL134C, strain PPH21, hits give low values 1.01 | locus YDR150W, strain NUM1, hits give low values 0.945 | locus YEL061C, strain CIN8, hits give low values 1 | locus YGR078C, strain PAC10, hits give low values 1 | locus YHR030C, strain SLT2, hits give low values 0.969 | locus YHR087W, strain rtc3, hits give low values 1.02 | locus YJR043C, strain POL32, hits give low values 0.997 | locus YJR075W, strain HOC1, hits give low values 1.01 | locus YLR039C, strain RIC1, hits give low values 1.06 | locus YLR058C, strain SHM2 (second series), hits give low values 1 | locus YLR085C, strain ARP6, hits give low values 1 | locus YLR262C, strain YPT6, hits give low values 1 | locus YML094W, strain GIM5, hits give low values 1.01 | locus YMR219W, strain ESC1, hits give low values 1 | locus YMR263W, strain SAP30, hits give low values 1 | locus YNL153C, strain GIM3, hits give low values 1 | locus YNL298W, strain CLA4 (second series), hits give low values 1.03 | locus YNL322C, strain KRE1, hits give low values 0.995 | locus YNR030W, strain Alg12, hits give low values 0.996 | locus YOL006C, strain TOP1, hits give low values 1.05 | locus YPL055C, strain LGE1, hits give low values 1.02 | locus YPL241C, strain CIN2, hits give low values 0.99 | locus YPR135W, strain CTF4, hits give low values 1.02

Source: PubChem BioAssay AID1159580 (chemical genetic matrix, 2015)
